# “And” between values parts separate entries of the source, which are not always exact repeats. Identical values can stand only once. Results filed as inconclusive are left out. The source made the active and inactive calls. Calls follow the shape of the dose curve; as a rule, active = well fitted curve in the direction sought with a large enough effect; inconclusive = small, poorly fitted or top-dose-only effect, or another doubt; inactive = no such curve, though single readings can be large; an effect the other way counts as inactive or inconclusive. *1 amine or outer side, *2 acyl side, *3 side chain or, on linkers, in order; H or OH if unused. Where a SMILES comes first, the peptide text is derived from it. Non-standard residues stand in square brackets, D forms with d. Residues, ends and D or L forms follow the SMILES beside them. Bridges are numbered along the chain shown (N, C = ends). Roman numbers before positions name the chains, in order. [ ]: non-standard residue; d: D form. ξ: configuration not given here. Actinocin(9to1) = Cc1c2oc3c(C)ccc(C(=O)[*:1])c3nc-2c(C(=O)[*:2])c(N)c1=O; Orn = NCCC[C@H](N)C(=O)O; ξNMeV = CNC(C(=O)O)C(C)C; ξV = CC(C)C(N)C(=O)O; Sar = CNCC(=O)O
# Assay: qHTS Assay for Identifying Gametocytocidal Compounds (AID 743244); also: potency is read from the fitted curve at half-maximal effect;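 as to max response: actives lower the fluorescent signal which means gametocytes are killed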
# Settings: P. falciparum 3D7 stage III-V gametocytes, alamarBlue, 72 h; max response: active compounds read low
# Procedure, shortened: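 Stage III-V P. falciparum 3D7 gametocytes, 20,000 per well, were exposed to compounds for 72 h at 37C, 5% CO2. AlamarBlue was then added for 24 h and viability was read as fluorescence at Ex 525/Em 598 nm.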
# % is scaled to controls: 0 for no effect and ±100 for the full control effect.
Compound,Potency,max response
CCOc1cc2ncc(C#N)c(Nc3ccc(OCc4ccccn4)c(Cl)c3)c2cc1NC(=O)/C=C/CN(C)C,23.5 µM (active),
"Cc1c2oc3c(C)ccc(C(=O)N[C@@H]4C(=O)NC(C(C)C)C(=O)N5CCC[C@H]5C(=O)N(C)CC(=O)N(C)C(C(C)C)C(=O)O[C@@H]4C)c3nc-2c(C(=O)N[C@@H]2C(=O)NC(C(C)C)C(=O)N3CCC[C@H]3C(=O)N(C)CC(=O)N(C)C(C(C)C)C(=O)O[C@@H]2C)c(N)c1=O (some centres undefined) (I: T[ξV]P[Sar][ξNMeV] / II: T[ξV]P[Sar][ξNMeV]; ester I:1-I:C, II:1-II:C; linker I:N-II:N via Actinocin(9to1))",0.0132 µM (active),
O=c1cc(C2=CC=CC3Sc4ccccc4SC23)oc(N2CCOCC2)c1 (centres undefined),,-19.3% (inactive)
CCOC(C)=O,,12.9% (inactive)
CCCCCCCCCCCCCCCCCCOP(=O)([O-])OC1CC[N+](C)(C)CC1,,13.1% (inactive)
IC(I)I,,8.07% (inactive)
O=C(O)CC/C=C\CC[C@H]1[C@@H](N2CCCCC2)[C@@H](O)C[C@@H]1OCc1ccc(-c2ccccc2)cc1,,3.93% (inactive)
CCCCC(CC)COC(=O)CC(C(=O)OCC(CC)CCCC)S(=O)(=O)O (centres undefined),,-7.18% (inactive) and 8.87% (inactive)
CCCCCCCC/C=C\CCCCCCCC(=O)O,,5.58% (inactive)
CC1=CCC(C(C)(C)O)CC1 (centres undefined),,-0.0478% (inactive)
Nc1ccn([C@H]2CS[C@@H](CO)O2)c(=O)n1,,6.99% (inactive) and 7.67% (inactive)
O=C(O)CCC(=O)C(=O)O,,11.5% (inactive)
CC(NC(=O)Cc1cc(F)cc(F)c1)C(=O)NC(C(=O)OC(C)(C)C)c1ccccc1 (centres undefined),,8.47% (inactive)
C[C@@H]1CCC2[C@@H](C)[C@@H](O)O[C@@H]3O[C@@]4(C)CC[C@@H]1[C@@]23OO4 (some centres undefined),0.0469 µM (active),
C[C@@H]1CCN(C(=O)CC#N)C[C@@H]1N(C)c1ncnc2[nH]ccc12,,9.63% (inactive)
CCCCC/C=C\C/C=C\CCCCCCCC(=O)O,,0.52% (inactive)
CNC1CCN(C(Cc2cccc(-c3ccncc3)c2)C(=O)c2sc3c(F)ccc(F)c3c2Cl)CC1 (centres undefined),9.35 µM (active),
CC(C)C[C@@H]1NC(=O)[C@H](CCCN)NC(=O)[C@H](C(C)C)NC(=O)[C@@H]2CCCN2C(=O)[C@@H](Cc2ccccc2)NC(=O)[C@H](CC(C)C)NC(=O)[C@H](CCCN)NC(=O)[C@H](C(C)C)NC(=O)[C@@H]2CCCN2C(=O)[C@@H](Cc2ccccc2)NC1=O (cyclo(V[Orn]L[dF]PV[Orn]L[dF]P)),2.24 µM (active),
CCC1(O)CC2CN(CCc3c([nH]c4ccccc34)[C@@](C(=O)OC)(c3cc4c(cc3OC)N(C=O)[C@H]3[C@](O)(C(=O)OC)[C@H](OC(C)=O)[C@]5(CC)C=CCN6CC[C@]43[C@@H]65)C2)C1 (some centres undefined),,-18.4% (inactive)
Cc1nnc(C(C)C)n1C1CC2CCC(C1)N2CC[C@H](NC(=O)C1CCC(F)(F)CC1)c1ccccc1 (some centres undefined),,3.23% (inactive)
NC(=O)Nc1cc(-c2ccc(CN3CCOCC3)c(F)c2)sc1C(=O)N[C@H]1CCCNC1,18.7 µM (active),

# Assay: qHTS assay for cell viability of HEK293 cells (AID 743288); also: nearly all actives have a fitted effect of over 50% in size
# Settings: ATP luminescence (CellTiter-Glo), 18 h, active compounds read low
# Procedure, shortened: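 Readout is luciferase-coupled ATP content (CellTiter-Glo luminescence, 30 min room temperature) as a measure of metabolically competent cells. Parental HEK293 cells were plated 5 h or more before compound addition, then treated 18 h at 37 C.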
row,Compound,max response
1,CCOC(C)=O,2.28% (inactive)
2,CC1=C2[C@@H]([C@H](C)CC[C@H]2/C=C(\C)C(=O)O)[C@H](O)C1,-12% (inactive)
3,IC(I)I,-1.78% (inactive) and -16.4% (inactive)
4,CCCCC(CC)COC(=O)CC(C(=O)OCC(CC)CCCC)S(=O)(=O)O (centres undefined),-6.91% (inactive)
5,CCCCCCCC/C=C\CCCCCCCC(=O)O,-8.54% (inactive) and -13.9% (inactive)
6,CC1=CCC(C(C)(C)O)CC1 (centres undefined),-13.3% (inactive)
7,O=S(=O)(O)O,9.97% (inactive) and -5.38% (inactive)
8,Nc1ccn([C@H]2CS[C@@H](CO)O2)c(=O)n1,-4.28% (inactive)
9,O=C(O)CCC(=O)C(=O)O,2.53% (inactive)
10,O=C(O)CN(CCN(CC(=O)O)CC(=O)O)CC(=O)O,-9.23% (inactive) and -6.76% (inactive)
11,C[C@H]1C[C@H]2[C@@H]3CCC4=CC(=O)C=C[C@]4(C)[C@@]3(F)[C@@H](O)C[C@]2(C)[C@@]1(O)C(=O)CO,-14.2% (inactive)
12,CCCCC/C=C\C/C=C\CCCCCCCC(=O)O,-9.3% (inactive) and -9.38% (inactive)
13,CCOc1ccc2c(c1)C(C)=CC(C)(C)N2,-17.1% (inactive) and -27.7% (inactive)
14,Cc1ccccc1,1.99% (inactive) and 6.48% (inactive)

# Assay: qHTS assay for cell viability of the p53RE-bla HCT-116 cell line (AID 743292); also: nearly all actives have a fitted effect of over 55% in size
# Settings: p53RE-bla HCT-116 viability, ATP luminescence, 16 h; series mostly up to 95 µM; activity change, negative = cytotoxicity: at the top concentration
# Procedure, shortened: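 Luminescent ATP quantitation (CellTiter-Glo) served as the viability read-out; reagent was added after 16 h compound exposure at 37 C and read after 30 min at room temperature. Cells: p53RE-bla HCT-116, 4,000 per well.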
Compound,"activity change, negative = cytotoxicity",outcome
CCOC(C)=O,1.29% (inactive),
CC1=C2[C@@H]([C@H](C)CC[C@H]2/C=C(\C)C(=O)O)[C@H](O)C1,-1.41% (inactive),
IC(I)I,,inactive
CCCCC(CC)COC(=O)CC(C(=O)OCC(CC)CCCC)S(=O)(=O)O (centres undefined),18.6% (inactive),
CCCCCCCC/C=C\CCCCCCCC(=O)O,,inactive
CC1=CCC(C(C)(C)O)CC1 (centres undefined),2.9% (inactive),
O=S(=O)(O)O,,inactive
Nc1ccn([C@H]2CS[C@@H](CO)O2)c(=O)n1,0.719% (inactive),
O=C(O)CCC(=O)C(=O)O,-1.65% (inactive),
O=C(O)CN(CCN(CC(=O)O)CC(=O)O)CC(=O)O,,inactive
C[C@H]1C[C@H]2[C@@H]3CCC4=CC(=O)C=C[C@]4(C)[C@@]3(F)[C@@H](O)C[C@]2(C)[C@@]1(O)C(=O)CO,-8.7% (inactive),
CCCCC/C=C\C/C=C\CCCCCCCC(=O)O,,inactive
CCOc1ccc2c(c1)C(C)=CC(C)(C)N2,,inactive
Cc1ccccc1,,inactive

# Source: PubChem BioAssay (NCATS)
